From PubChem BioAssay (EPA / NIEHS) come the findings set out here.

For orientation: AC50 means the concentration at which the activity in the assay is half-maximal.

“And” between values parts separate entries of the source, which are not always exact repeats. Identical values can stand only once. The source holds several records for some structures; these can differ, active in one and inactive in another. The source made the active and inactive calls. The calls were made as follows: active = hit-call score of the fitted dose curve at least 0.9, where 1 is the maximum; inactive = score below 0.9.

A short description of this experiment: ATG_TCF_b_cat_CIS: Attagene CIS-FACTORIAL HepG2 Assay for human T-Cell-Factor with beta-catenin (TCF/b-cat) (AID 2282965). Conditions: HepG2 TCF/beta-catenin cis-reporter transcription, actives raise or lower the signal. The protocol: ATG_CIS is a cell-based, multiplexed-readout assay that uses HepG2, a human liver cell line, with measurements taken at 24 hours after chemical dosing in a 24-well plate.ATG_TCF_b_cat_CIS is one of 52 assay component(s) measured or calculated from the ATG_CIS assay. It is designed to make measurements of mRNA induction, a form of inducible reporter, as detected with fluorescence intensity signals by Reverse transcription polymerase chain reaction (RT-PCR) and Capillary electrophoresis technology.Data from the assay component ATG_TCF_b_cat_CIS was analyzed into 1 assay endpoint. This assay endpoint, ATG_TCF_b_cat_CIS, was analyzed with bidirectional fitting relative to DMSO as the negative control and baseline of activity. Using a type of inducible reporter, measures of mRNA for gain or loss-of-signal activity can be used to understand the reporter gene at the transcription factor-level as they relate to the gene TCF7 and TCF7L2 and LEF1 and TCF7L1. Furthermore, this assay endpoint can be referred to as a primary readout, because this assay has produced multiple assay endpoints where this one serves a reporter gene function. To generalize the intended target to other relatable targets, this assay endpoint is annotated to the dna binding intended target family, where the subfamily is HMG box protein.
Human liver HepG2 cells are transiently transfected with multiple reporter transcription units (MRTUs) in 6-well plates using FuGene 6 reagent (Roche; 3 ml FuGene/1 mg DNA). The MRTU constructs are regulated by a cis-regulating element (promoter). […] A major difference between the CIS and TRANS system is that in CIS activities of endogenous TFs are measured, whereas the TRANS assay evaluates changes in activities of exogenous, chimeric NR-Gal4 proteins. […] At the end of 24 hour incubation, total RNA was isolated using TriZol reagent (Invitrogen). The isolated RNA is then reverse-transcribed using oligo(dT) primer and Mo-MLV reverse transcriptase (Invitrogen) with DNAse I (Ambion) treatment for 30 min. The one-tenth of the produced cDNA was amplified by PCR using Taq DNA polymerase (Invitrogen) and two reporter sequence-specific primers. The PCR products were fluorescently labeled by primer extension with 6-arboxyfluorescein (6-FAM) 5'-labeled reporter sequence-specific primer (2 min at 95 C, 20 s at 68 C and 10 min at 72 C) and these products were digested with 5U of HpaI (New England Biolabs) for 2h at 37 C. The fragments were purified using Qiaquick PCR columns (Qiagen), analyzed on an ABI 3130xL genetic analyzer (Applied Biosystems) with peak positions identified by using a set of X-rhodamine (ROX)-labeled MapMarker1000 molecular weight standards (BioVentures). The raw capillary electrophoresis data was processed using Attagraph software (Attagene).
As for `C1=COCCC1`, the molecule was classed as inactive. On the same count and under the same terms, under `C=C1CC/C=C(\C)CC[C@@H]2[C@@H]1CC2(C)C` stands “inactive”; under `CCOC(=O)C=Cc1ccccc1`, “inactive”; under `CCCCOC(=O)C(C)OC(=O)CCC` (stereo not given), “inactive”. The same measure, in the same setting: under `CCCCCCCCCCOC(=O)c1ccccc1C(=O)OCCCCCCCC` stands “inactive”; under `CC(=O)CC(=O)N(C)C`, “inactive”.

For the molecule `C=CCOCC(O)CO` (stereo not given), the result was inactive. The same measure, in the same setting: in the case of `CC1=CCC(=C(C)C)CC1` it was “inactive”; in that of `CC1(C)CC(=O)CC(C)(C)N1`, “inactive”; in that of `CC(=O)CCC(=O)O`, “inactive”. Regarding `CC(C)Cc1ccccc1`, the molecule was classed as inactive. Still for that read-out and setting: in the case of `O=c1cc[nH]cc1` it was “inactive”; in that of `CCO[Si](CCC#N)(OCC)OCC`, “inactive”. `O=C(C=Cc1ccccc1)OCCCc1ccccc1`: the molecule was classed as inactive. For `CCCCOCCOCCO`, the result was inactive. With `OC[C@H]1O[C@@H](O[C@H]2[C@H](O)[C@@H](O)[C@H](O)O[C@@H]2CO)[C@H](O)[C@@H](O)[C@H]1O`, the call was inactive. Same read-out and setting: in the case of `CC(CO)(CO)[N+](=O)[O-]` it was “inactive”; in that of `[O-]/[N+](=N\O)c1ccccc1`, “inactive”; in that of `CCCCOCCOC(=O)c1ccccc1C(=O)OCCOCCCC`, “inactive”.

With `CC(C)(C)C1CCC(O)CC1` (stereo not given), the call was inactive.

As to `CC(=N[Si](C)(C)C)O[Si](C)(C)C`, the outcome was inactive. For the molecule `O=C(c1ccc(OCCN2CCCCC2)cc1)c1c(-c2ccc(O)cc2)sc2cc(O)ccc12`, the AC50 is 11.1 µM (active) and 15.5 µM (active); the molecule was called inactive. In the case of `CC(C)COC(=O)c1ccccc1`, the outcome was inactive. For the molecule `CC(C)C(=O)OCC=Cc1ccccc1`, the result was inactive. In the case of `CC(=O)c1cccnc1`, the outcome was inactive. On the same count and under the same terms, under `O=Cc1ccccc1O` stands “inactive”; under `c1ccc2c(c1)-c1ccc3ccc4cccc5cc-2c1c3c45`, “inactive”; under `CCCOC(=O)CC`, “inactive”. For the molecule `O=C1OCc2ccccc21`, the outcome was inactive. On the same count and under the same terms, in the case of `c1ccc(Cc2ccccc2)cc1` it was “inactive”; in that of `CC(C)(O)CCc1ccccc1`, “inactive”; in that of `C=C(C)CCCC(C)CCO` (stereo not given), “inactive”.

Regarding `CC(C)N(c1ccccc1)C(C)C`, the molecule was classed as inactive. The same measure, in the same setting: in the case of `CC(=O)CCC=C(C)CCC=C(C)C` it was “inactive”; in that of `CCn1cc(C(=O)O)c(=O)c2ccc(C)nc21`, “inactive”. Consider `C[C@H](CCC(=O)O)[C@H]1CC[C@H]2[C@@H]3CC[C@@H]4C[C@H](O)CC[C@]4(C)[C@H]3CC[C@]12C`, for which the concentration at half-maximal activity (AC50) is 35.1 µM (active). In the case of `CC12CCC(C1)C(C)(C)C2O` (stereo not given), the molecule was classed as inactive. The same measure, in the same setting: in the case of `CCCCCCC(O)CCOC(C)=O` (stereo not given) it was “inactive”; in that of `CCC(C)(CCCC(C)C)OC(C)=O` (stereo not given), “inactive”.
